# Compound activity deposited in PubChem by National Center for Advancing Translational Sciences (NCATS).
# PI5P4K alpha inh: qHTS for Inhibitors of phosphatidylinositol 5-phosphate 4-kinase (PI5P4K); Phosphatidylinositol 5-phosphate 4-kinase type-2 alpha (Homo sapiens), P48426; PI5P4Kalpha enzyme, ADP-Glo luminescence, 60 min; stronger effect = lower value; max response, %; actives 1.2% (n = 330,000); active means max response of -50% or lower; inconclusive means between -30% and -50%; inactive means -30% or higher; further: value at the top dose of about 77 µM; on the % scale 0 is the no-effect control and ±100 the full control effect
#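 PI5P4Kalpha ADP-Glo assay; 5 microM ATP final; 60 min RT reaction; HEPES pH 7.4/EGTA/CHAPS, 5% DMSO; controls lacking substrate or enzyme; luminescent end-point.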
# HP1b chromo inh: HTS for Inhibitors of HP1-beta Chromodomain Interactions with Methylated Histone Tails; AID 540317, 2011; Potency, µM (doses to about 114 µM), for inactives: at the highest dose activity change, negative = inhibition, most hits filed as inhibitors; actives 0.56% (n = 390,000); AlphaScreen HP1-beta / biotin-H3K9me3 peptide binding; Chromobox protein homolog 1 (Homo sapiens), P83916; further: potency means the concentration at half of the fitted maximal effect; nearly all actives have a fitted effect of over 70% in size
#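 HP1-beta protein (50 nM final) preincubated 30 min at room temperature with biotinylated H3(1-18)K9me3 peptide (50 nM) in PBS pH 7.4, 0.01% Tween-20, then compound added for 30 min. AlphaScreen streptavidin donor/nickel chelate acceptor beads (10 ug/mL final), 30 min dark, luminescence read.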
# PLK1 PBD block: qHTS for Inhibitors of PLK1-PDB (polo-like kinase 1 - polo-box domain): Primary Screen. AID 720504, 2013. Plk1 PBD binding of FITC phosphopeptide, fluorescence polarization. Serine/threonine-protein kinase PLK1 (Homo sapiens), P53350. actives 2.8% (n = 360,000). Potency, µM, inactives show max response, negative = inhibition, actives largely listed as inhibitors; further: potency means the concentration at half of the fitted maximal effect; series mostly up to about 57 µM; on the % scale 0 is the no-effect control and ±100 the full control effect; nearly all actives have a fitted effect of over 65% in size
# BAZ2B inh: qHTS Assay for Inhibitors of BAZ2B; Bromodomain adjacent to zinc finger domain protein 2B (Homo sapiens), Q9UIF8; AlphaScreen BAZ2B-H3K14Ac peptide displacement; Potency, µM (series often up to 114 µM), for the others: top-dose activity change, negative = inhibition, usual class: inhibitors; actives 4.4% (n = 360,000); further: potency means the concentration at half of the fitted maximal effect; on the % scale 0 is the no-effect control and ±100 the full control effect; nearly all actives have a fitted effect of over 60% in size
# Target sequence (Q9UIF8 whole entry, looked up, the tested form may be a part): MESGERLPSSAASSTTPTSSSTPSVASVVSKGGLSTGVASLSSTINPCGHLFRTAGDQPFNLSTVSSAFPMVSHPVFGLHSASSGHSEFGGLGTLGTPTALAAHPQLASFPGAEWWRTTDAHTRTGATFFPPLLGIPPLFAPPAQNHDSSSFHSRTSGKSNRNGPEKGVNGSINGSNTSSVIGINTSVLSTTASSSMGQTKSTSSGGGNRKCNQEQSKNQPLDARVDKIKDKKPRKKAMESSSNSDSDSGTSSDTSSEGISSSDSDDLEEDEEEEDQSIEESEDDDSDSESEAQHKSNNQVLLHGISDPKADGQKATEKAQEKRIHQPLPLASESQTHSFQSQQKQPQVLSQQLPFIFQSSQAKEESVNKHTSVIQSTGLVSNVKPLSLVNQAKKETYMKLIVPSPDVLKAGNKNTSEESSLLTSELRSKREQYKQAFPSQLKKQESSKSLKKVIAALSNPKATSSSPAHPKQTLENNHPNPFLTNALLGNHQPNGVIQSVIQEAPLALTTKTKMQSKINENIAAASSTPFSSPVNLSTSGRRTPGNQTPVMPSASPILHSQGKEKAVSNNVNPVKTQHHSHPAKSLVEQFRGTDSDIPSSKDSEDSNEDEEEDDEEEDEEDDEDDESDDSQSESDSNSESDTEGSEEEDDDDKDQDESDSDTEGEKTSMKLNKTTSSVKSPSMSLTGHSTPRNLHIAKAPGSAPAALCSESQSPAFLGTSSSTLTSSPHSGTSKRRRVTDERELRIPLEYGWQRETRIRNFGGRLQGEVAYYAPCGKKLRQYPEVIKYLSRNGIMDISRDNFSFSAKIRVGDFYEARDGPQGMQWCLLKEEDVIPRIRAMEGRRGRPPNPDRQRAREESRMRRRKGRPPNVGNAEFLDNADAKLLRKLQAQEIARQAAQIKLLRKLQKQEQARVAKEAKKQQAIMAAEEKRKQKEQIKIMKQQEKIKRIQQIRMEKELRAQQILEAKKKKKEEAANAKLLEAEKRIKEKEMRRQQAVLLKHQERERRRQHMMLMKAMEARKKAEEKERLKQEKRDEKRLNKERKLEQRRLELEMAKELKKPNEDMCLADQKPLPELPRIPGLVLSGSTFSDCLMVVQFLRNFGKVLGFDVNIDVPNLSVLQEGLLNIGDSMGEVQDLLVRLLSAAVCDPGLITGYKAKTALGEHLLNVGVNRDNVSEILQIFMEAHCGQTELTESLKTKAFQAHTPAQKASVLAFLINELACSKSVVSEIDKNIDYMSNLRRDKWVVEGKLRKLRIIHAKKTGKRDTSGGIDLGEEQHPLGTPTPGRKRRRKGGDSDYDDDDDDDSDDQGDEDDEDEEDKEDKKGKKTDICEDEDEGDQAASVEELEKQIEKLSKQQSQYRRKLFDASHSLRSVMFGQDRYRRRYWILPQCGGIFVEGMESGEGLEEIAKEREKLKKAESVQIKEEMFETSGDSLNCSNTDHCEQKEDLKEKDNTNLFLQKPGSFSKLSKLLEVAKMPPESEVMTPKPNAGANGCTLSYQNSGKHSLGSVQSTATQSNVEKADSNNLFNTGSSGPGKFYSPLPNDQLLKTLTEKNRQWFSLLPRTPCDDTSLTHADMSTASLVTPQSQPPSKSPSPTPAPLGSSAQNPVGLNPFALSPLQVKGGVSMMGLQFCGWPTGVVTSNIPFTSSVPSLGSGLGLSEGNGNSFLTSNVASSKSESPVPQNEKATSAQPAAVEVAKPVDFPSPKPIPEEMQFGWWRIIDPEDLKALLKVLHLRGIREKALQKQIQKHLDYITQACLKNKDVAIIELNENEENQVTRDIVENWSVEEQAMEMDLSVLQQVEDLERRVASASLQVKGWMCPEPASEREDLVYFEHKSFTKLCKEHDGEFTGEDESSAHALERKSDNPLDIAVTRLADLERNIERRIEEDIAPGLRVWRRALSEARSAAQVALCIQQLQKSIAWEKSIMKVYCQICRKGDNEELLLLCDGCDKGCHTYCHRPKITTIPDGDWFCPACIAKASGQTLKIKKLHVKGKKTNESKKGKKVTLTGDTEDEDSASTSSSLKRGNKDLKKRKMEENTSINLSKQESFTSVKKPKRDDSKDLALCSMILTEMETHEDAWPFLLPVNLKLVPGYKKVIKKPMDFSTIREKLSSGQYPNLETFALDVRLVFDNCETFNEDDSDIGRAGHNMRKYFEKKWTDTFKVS
#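 Compounds, titrated to a top concentration of 110 uM, were incubated 30 min at room temperature with preformed BAZ2B/acetyl-K14 H3 peptide complex (50 nM each). Proximity signal was measured by AlphaScreen after 20 min with beads.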
# G9a block: qHTS Assay for Inhibitors of Histone Lysine Methyltransferase G9a; Histone-lysine N-methyltransferase EHMT2 (Homo sapiens), Q96KQ7; G9a H3K9 monomethylation, AlphaScreen, 2 h; Potency, µM (titrated, usually from 102 µM), inactives show top-dose activity, negative = inhibition, hits mostly inhibitors; actives 8.8% (n = 350,000); AID 504332, 2011; further: potency means the concentration at half of the fitted maximal effect; on the % scale 0 is the no-effect control and ±100 the full control effect; nearly all actives have a fitted effect of over 75% in size
#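 Enzyme 20 nM + cpd, 15 min RT; add b-H3K9 pep 500 nM / SAM 20 uM; 2 h RT; anti-H3K9me1 Ab 0.5 ug/mL + SA donor / anti-rabbit acceptor beads 20 ug/mL each, 10 min; AlphaScreen read.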
# JMJD2A Tudor: qHTS Assay for Inhibitors of JMJD2A-Tudor Domain; Lysine-specific demethylase 4A (Homo sapiens), O75164; AlphaScreen JMJD2A-Tudor / H3K4me3 peptide binding; Potency, µM (doses to about 114 µM), for inactives: at the highest dose activity change, negative = inhibition, hits mostly inhibitors; actives 4.4% (n = 390,000); AID 504339, 2011; further: potency means the concentration at half of the fitted maximal effect; on the % scale 0 is the no-effect control and ±100 the full control effect; nearly all actives have a fitted effect of over 50% in size
# Starred values were filed as active, the others as inactive; ? = inconclusive; nt = no result shown; [ ] = remark or other dose. Compounds with a hit are over-represented: about 12% of the library has one in this group of screens. Unless noted, the call rests on the fitted dose curve; in most records, active means well fitted curve in the direction sought with a large enough effect; inconclusive means small, poorly fitted or top-dose-only effect, or another doubt; inactive means no such curve, though single readings can be large; an effect the other way counts as inactive or inconclusive.
SMILES,PI5P4K alpha inh,HP1b chromo inh,PLK1 PBD block,BAZ2B inh,G9a block,JMJD2A Tudor
CN(C)c1ccc(CNc2nc3cc(-c4ccc(F)cc4)sc3c(=O)n2C)cc1,29,nt,-3%,nt,nt,nt
COc1ccc(C)cc1S(=O)(=O)NCC(c1ccc2c(c1)OCO2)N1CCN(C)CC1 (stereo unspecified),-3,22%,-4%,9%,11µM*,-4%
CCOC(=O)c1c(-c2ccccc2)oc2ccc(O)cc12,18,37%,-7%,71µM*,-22%[0.501 µM],-6%
COc1cc(C(=O)N2Cc3cc4ccccc4nc3C2C)cc(OC)c1OC (stereo unspecified),-1,nt,3%,nt,nt,nt
CCNC(=O)Nc1ccc(-n2nc(C)c(C(=O)OCC)c2C)nc1,-25,0%,15µM*,-21%,-1%,20µM*
CCOC(=O)C1(COCc2ccccc2)CCCCC1=O (stereo unspecified),0,nt,-3%,nt,nt,nt
NC(=O)c1ccccc1NC(=O)CCCc1ccccc1,2,17%,-22%,3%,-4%[0.501 µM],-12%
Cc1ccccc1C1CC(=O)c2ccccc2C1C (stereo unspecified),3,51%[57 µM],-7%,nt,nt,99%
COc1ccc(N2CCN(C(=O)c3ccc4ccccc4n3)CC2)cc1,1,12%,0%,-32%,71µM*,-6%
Cc1ccc(SCC(=O)Nc2ccc(F)cc2[N+](=O)[O-])cc1C,8,50µM*,-11%,13µM*,?,?
COc1ccc(CN2CCC[C@]3(N[C@H](c4ccc(C(F)(F)F)cc4)[C@@H]4C(=O)N(Cc5ccccc5)C(=O)[C@@H]43)C2=O)cc1,18,nt,-5%,nt,nt,nt
O=C(Nc1ccccc1Cl)c1ccc2ccccc2c1,2,44%,-8%,9%,nt,2%
Cc1ccc(C)c(CSc2c(C(C)C)cnc3c2c(=O)n(C)c(=O)n3C)c1,nt,26%[57 µM],nt,-3%,?,-30%
CCCCC[C@H](C)N1C[C@H](COCc2ccccc2)Oc2cc(N3CCC[C@@H]3COC)ccc2S1(=O)=O,12,nt,3%,nt,nt,nt
CCCCn1c(N)c(N(CCOC)C(=O)c2c(-c3ccccc3)noc2C)c(=O)[nH]c1=O,-8,22%,-14%,8%,1%[0.501 µM],-16%
C=CCNC(=S)Nc1ccc(Cl)cc1,-8,17%,13µM*,-5%,24%,-5%[11.4 µM]
CN(C)c1ccc(CN(Cc2ccco2)C(=O)c2ccc(C(C)(C)C)cc2)cc1,nt,?,nt,11µM*,11µM*,13µM*
Cc1ccccc1-n1nc2c(c1NC(=O)C1CC1)CS(=O)(=O)C2,1,nt,-6%,nt,nt,nt
C=CCN1C(c2ccc(OCC)cc2)=CS/C1=C(\C#N)c1nnc2n1CCCCC2,nt,-5%,-6%,?,3.5µM*,?
O=C1N=c2ccccc2=C1c1sc(Nc2ccc(O)cc2)nc1O,-65*,21%,-21%,56µM*,79µM*,?
C=CCn1c(-c2ccoc2C)n[nH]c1=S,nt,12%,-10%,?,?,-1%
COc1cc(C(C)=O)ccc1OCC(O)CN1CCN(S(=O)(=O)c2ccccc2)CC1 (stereo unspecified),0,38%,-9%,0%,10%[12.7 µM],-14%
CC1CC(C)CN(C(=O)c2ccc3c(c2)N(Cc2ccccc2)CCS3)C1 (stereo unspecified),-2,11%,-21%,?,40µM*,?
